Source: PubChem
RE007 growth inh = less growth of the S. pombe RE007 Vpr strain; S. pombe RE007 Vpr strain, BacTiter-Glo ATP luminescence, 24 h; Potency, µM (highest dose often 92.2 µM), without a hit: at the highest dose activity change, negative = less growth, usual class: inhibitors; hit rate 0.21% among 360,000; AID 651644; active means well fitted falling curve with a large enough effect; inconclusive means small, poorly fitted or top-dose-only effect; inactive means no such curve, though single readings can be large or run the other way; further: on the % scale 0 is the no-effect control and ±100 the full control effect; nearly all actives have a fitted effect of over 50% in size
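Fission yeast RE007 carrying one integrated HIV-1 vpr copy, seeded at OD 0.01 in PMG+AL medium with 23 nL pinned compound. Grown 24 h at 30 degrees; viability read by BacTiter-Glo luminescence after 5 min.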
NS1 function inh = blocks influenza NS1 protein function. hit rate 0.4% among 270,000. AID 2326. Potency, µM (top dose mostly 46.1 µM), inactives show at the highest dose activity, positive = more growth; calls by dose curve; further: actives are rising curves; nearly all actives have a fitted effect of over 50% in size
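S. cerevisiae expressing influenza A NS1, grown in glucose, washed, then diluted 1:100 into pH 6.0 -URA galactose medium with 23 nl compound. Growth recovery read as OD600; NS1-free strain serves as control.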
SARS PLP yeast = blocks SARS-CoV papain-like protease in a yeast assay; AID 485353; Potency, µM (titrated, usually from 32.9 µM), inactives show at the top dose activity, positive = growth rescue, actives largely listed as activators; S. cerevisiae expressing SARS-CoV PLpro, growth rescue; hit rate 0.19% among 330,000; calls by dose curve; further: 0% is about no effect; nearly all actives have a fitted effect of over 55% in size
TbPYK inhibitor = blocks Trypanosoma brucei pyruvate kinase; Q57TT1; TbPYK enzyme, Kinase-Glo Plus ATP luminescence, 45 min; Potency, µM (top dose mostly 76.8 µM), for the others: at the top dose activity, negative = inhibition, actives largely listed as inhibitors; hit rate 0.12% among 410,000; AID 624173; further: on the % scale 0 is the no-effect control and ±100 the full control effect; nearly all actives have a fitted effect of over 50% in size
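In this concentration-response screen, enzyme-free wells defined baseline while DMSO plates tracked drift. Each reaction combined TbPYK, substrate, compound and 130 uM ADP for 45 min at room temperature. Kinase-Glo Plus luminescence gave the signal.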
Sm TGR block = blocks Schistosoma mansoni thioredoxin glutathione reductase. Q962Y6. Potency, µM (series often up to 114 µM), for inactives: at the top dose activity change, negative = inhibition, actives largely listed as inhibitors. hit rate 3% among 360,000. purified TGR, DTNB reduction, TNB absorbance 405 nm; further: on the % scale 0 is the no-effect control and ±100 the full control effect; nearly all actives have a fitted effect of over 60% in size
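TGR 20 nM + NADPH 100 uM (dispensed conc.), cpd preinc 15 min RT; start with NADPH (500 uM addition) then DTNB (15 mM addition). Kinetic TNB absorbance, 405 nm filter. Four-parameter Hill fit across titration.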
LmPK inhibitor = LmPK (Leishmania mexicana) enzyme inhibition; Q27686; purified LmPK, Kinase-Glo ATP luminescence, 1 h; Potency, µM (top dose mostly 57.5 µM), for inactives: at the highest dose activity change, negative = inhibition, most hits filed as inhibitors; hit rate 0.37% among 290,000; AID 1721; further: on the % scale 0 is the no-effect control and ±100 the full control effect
Target sequence (Q27686 whole entry, looked up): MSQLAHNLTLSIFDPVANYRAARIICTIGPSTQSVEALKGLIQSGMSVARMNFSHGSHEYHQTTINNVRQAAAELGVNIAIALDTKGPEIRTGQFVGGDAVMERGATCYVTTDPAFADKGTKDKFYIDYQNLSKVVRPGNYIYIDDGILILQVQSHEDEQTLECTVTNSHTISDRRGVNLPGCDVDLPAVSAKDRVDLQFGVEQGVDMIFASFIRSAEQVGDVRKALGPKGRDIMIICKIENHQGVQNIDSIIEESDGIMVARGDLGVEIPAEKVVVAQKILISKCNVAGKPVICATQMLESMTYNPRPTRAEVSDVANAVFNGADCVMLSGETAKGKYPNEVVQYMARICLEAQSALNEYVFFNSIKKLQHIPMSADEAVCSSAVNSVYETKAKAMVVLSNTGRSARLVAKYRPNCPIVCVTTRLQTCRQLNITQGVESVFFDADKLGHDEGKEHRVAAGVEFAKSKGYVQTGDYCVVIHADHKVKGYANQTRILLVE
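0.1 nM LmPK, 0.5 mM PEP, 0.1 mM ADP; 50 mM imidazole pH 7.2, 7 mM MgCl2, 50 mM KCl; 1 h RT. Kinase-Glo luminescence readout, normalized to no-enzyme (full inhibition) and uninhibited wells.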
An asterisk follows results filed as active; ? = inconclusive; . = no result shown; [ ] = remark or other dose. Most compounds without a hit are left out; they make up all but 3.3% or so of the library. Unless noted, the call rests on the fitted dose curve; in most records, active means well fitted curve in the direction sought with a large enough effect; inconclusive means small, poorly fitted or top-dose-only effect, or another doubt; inactive means no such curve, though single readings can be large; an effect the other way counts as inactive or inconclusive. Potency means the concentration at half of the fitted maximal effect.

SMILES	RE007 growth inh	NS1 function inh	SARS PLP yeast	TbPYK inhibitor	Sm TGR block	LmPK inhibitor
COc1ccc(C(C)=O)cc1CC(=O)NC1CCCCCC1	-15%	-8%	5%	-5%	-1%	-7%
CN(C)Cc1c(O)ccc2c1O/C(=C\C=C\c1ccccc1)C2=O	-6%	?	-2%	0%	11µM*	-1%
Clc1cc(NCc2cccs2)ccc1N1CCOCC1	-19%	-46%	-12%	-10%	45µM*	-3%
O=C(COc1ccccc1)NCc1ccco1	10%	.	.	0%	.	.
CCCN(CC(=O)Nc1ccccc1C)C(=O)CCl	1%	.	2%	4%	14µM*	1%
Cc1ccc(C(=O)CC(C(=O)O)c2cn(CCC#N)c3ccccc23)cc1 (stereo not drawn)	0%	?	6%	1%	53%	-6%
Cc1ccc(/C=C/C(=O)NCc2ccco2)o1	.	10%	-7%	.	13µM*	3%
O=C(C1=C(O)C(=O)N(CCN2CCOCC2)C1c1cccnc1)c1cc2ccccc2o1 (stereo not drawn)	-10%	10%	6%	-2%	?	-1%
Cc1[nH]c2ccc(O)cc2c1CCN	8%[18.4 µM]	-1%	.	-4%	40µM*	.
O=C1CN(C(=O)c2ccc(Cl)cc2Cl)C(c2ccc(F)cc2)c2cc(F)ccc2N1 (stereo not drawn)	.	.	.	-13%	2%	.
Cc1ccc(S(=O)(=O)N2CCOCCOCCOCCOCCOCC2)cc1	7%	5%	6%	5%	7%	5%
CCN(CC)CCN1C(=O)C(O)=C(C(C)=O)C1c1ccccc1[N+](=O)[O-] (stereo not drawn)	-21%	-8%	-1%	-18%	45µM*	-1%
COc1ccc(CNC(=O)C(=O)NCC(c2cccs2)S(=O)(=O)c2ccc(F)cc2)cc1 (stereo not drawn)	.	.	.	-4%	-30%	.
c1ccc2c(N3CCOCC3)c3c(nc2c1)CCC3	16%	1%	-5%	-5%	1%	-1%
Cc1c(/C=N/Nc2ccc(F)cc2)c(O)n(C)c(=O)c1C#N	-6%	-1%	0%	-1%	25µM*	17%
COc1ccc(C(=O)N2CCn3c(C)ccc3C2C)cc1 (stereo not drawn)	-10%	11%	0%	4%	28µM*	-1%
O=S(=O)(CCc1ccncc1)C1Cc2cccc3cccc1c23 (stereo not drawn)	-1%	?	1%	-3%	35µM*	-3%
C#CC[N+]1(CC#Cc2cccc3ccccc23)CCOCC1	8%	0%	1%	4%	28µM*	3%
CCCCN(C(=O)CC1CCCC1)c1c(N)n(CCC)c(=O)[nH]c1=O	-3%	.	5%	-10%	0.56µM*	.
O=C(C1=C(O)C(=O)N(CCN2CCOCC2)C1c1ccccn1)c1cccs1 (stereo not drawn)	-24%	16%	-1%	-10%	20µM*	-5%
O=C(CSc1nnc(-c2ccccc2)c(-c2ccccc2)n1)NC1CCCC1	.	.	.	-2%[15.4 µM]	-2%	.
Cc1ccc(C(=O)N/C(=C/c2ccco2)C(=O)NCC2CCCO2)cc1 (stereo not drawn)	-1%	-1%	-3%	-3%	-19%	-1%
COC(=O)C1=C(O)/C(=C/c2cccc(OC)c2O)N=C1C	-4%	4%	-1%	-24%	2%	25µM*
COc1ccc(NC(=O)/C=C/c2cc(OC)c(OC)c(OC)c2)cn1	-5%	-5%	0%	-10%	45µM*	0%
Cc1cc(CN(C)C(=O)c2cc(COc3ccc4ncccc4c3)on2)on1	12%	-4%	-2%	-1%	32µM*	1%
SMILES	RE007 growth inh	NS1 function inh	SARS PLP yeast	TbPYK inhibitor	Sm TGR block	LmPK inhibitor
CCCCn1c(-c2csc3ccccc23)n[nH]c1=S	5%	1%	?	16µM*	-2%	14µM*
O=C(c1ccc(-c2ccc([N+](=O)[O-])cc2)o1)N1CCCCCCC1	-90%	.	3%	?	20µM*	.
O=c1[nH]c2cc([N+](=O)[O-])c(NCCO)c([N+](=O)[O-])c2[nH]1	-29%	9%	0%	6%	4%	-13%
COC(=O)C1=C(C)NC(=O)/C1=C\c1cc(C)n(-c2ccc(F)cc2)c1C	-17%	4%	0%	1%	.	-1%
CCN1CCN(C(=O)c2ccc3c(c2)N(Cc2c(F)cccc2Cl)C(=O)c2ccccc2S3)CC1	.	.	.	1%	3%	.
CCN=C1SC(C(=O)Nc2cccc(C)c2)CC(=O)N1CC (stereo not drawn)	-4%	3%	2%	0%	-20%	1%
NC(=O)c1cc(N2C(=O)C=CC2=O)ccc1Cl	-4%	4%	-11%	?	0.4µM*	7%
CCC1(CC)NC(=O)N(CC(=O)Nc2sc3c(c2C(N)=O)CCC3)C1=O	-16%	10%	7%	-1%	45µM*	4%
C/C(CC(=O)Nc1ccc2c(c1)OCO2)=N\NC(=O)c1ccc(N)cc1	7%	3%	1%	-4%	40µM*	-5%
CCS(=O)(=O)C1=NN2C(=N)/C(=C\c3ccc(OC(=O)c4ccco4)c(Br)c3)C(=O)N=C2S1	.	5%	8%	.	45µM*	-24%
COc1ccc(NC(=O)c2cnn(-c3ccc(C)c(C)c3)c2C2CCNCC2)cc1OC	.	.	.	-13%	45µM*	.
COc1ccc2cc3cc(C(=O)Nc4ccccc4C)oc3nc2c1	.	.	.	5%	-9%	.
CCCCCCC(=O)N(O)C1CC(=O)N(c2ccc(Cl)cc2)C1=O (stereo not drawn)	4µM*	-67%	-7%	-24%	0.56µM*	-25%
Cc1cc(=O)oc2cc(Oc3ccc([N+](=O)[O-])cc3[N+](=O)[O-])ccc12	0%	2%	-29%	1%	50µM*	1%
CN(C)c1ccc(C(=O)c2ccc(N(C)C)cc2)cc1	1%	-6%	-14%	0%	3%	-2%
C/C(CC(=O)Nc1ccc2c(c1)OCO2)=N\NC(=O)c1ccccc1N	9%	6%	0%	-1%	?	0%
COc1ccc(C(c2c(C)[nH]n(-c3ccccc3)c2=O)c2c(C)[nH]n(-c3ccccc3)c2=O)cc1OC	7%	-7%	13µM*	-4%	1%	2%
COc1ccc(N2CCN(C(=O)CCc3c(C)nc4c(-c5ccccc5)c(C)nn4c3C)CC2)cc1	.	.	.	-7%	23%	.
C1CCC(Nc2nnnn2C2CCCCC2)CC1	16%	3%	3%	2%	-30%	1%
O=C(CCCCl)Nc1c2c(nn1-c1ccccc1)CSC2	9%	-6%	4%	-13%	-1%	0%
CC1=NN(Cc2ccccc2)C(=O)C1C(c1ccc(Cl)cc1)C(C#N)C#N (stereo not drawn)	-3%	6%	-2%	-13%	14µM*	-4%
Cc1ccc2nc(-c3ccc(Br)o3)oc(=O)c2c1	-16%	-58%	2%	1%	0%	-4%
Cc1ccccc1CS(=O)(=O)c1ncc(Cl)c(C(=O)Nc2ccc(F)cc2)n1	-6%	-27%	-13%	2%	3.5µM*	11%
